STK33 kin inh – blocks human STK33 kinase activity | 27,000 tested, 0.44% active | AID 2322 | ADP-Glo luminescence, MBP substrate | inhibition, % at 12.5 µM; in the data active = inhibition above about 20%; inconclusive = no clear call, values can overlap the other calls
ID4 binder – ID4 (human) binding. P47928. small molecule microarray, Flag-ID4 binding, fluorescence F/B. calls only. 31,000 tested, 1.2% active; call rule not given here;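 note: a binder raises fluorescence above local background on the spot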
Target sequence (P47928 whole entry, looked up): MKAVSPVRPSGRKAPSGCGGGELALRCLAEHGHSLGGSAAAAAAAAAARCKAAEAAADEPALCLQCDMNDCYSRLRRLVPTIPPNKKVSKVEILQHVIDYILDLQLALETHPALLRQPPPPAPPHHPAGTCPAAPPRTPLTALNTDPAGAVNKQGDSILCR
mut p53 react – mutant p53 pathway reactivation | activation, % at 9.98 µM | AID 624151 | 28,000 tested, 1.5% active | SW480 PUMA-promoter luciferase; in the data active = activation above about 52%; inconclusive = no clear call, values can overlap the other calls
NOMO-1 viab – STK33 inhibitor candidate reducing NOMO-1 cell viability. inhibition, % (concentration not given with the values). NOMO-1 AML viability, CellTiter-Glo luminescence, 72 h. 37,000 tested, 7.5% active; in the data active = inhibition above about 80%; inconclusive = no clear call, values can overlap the other calls
A number is an active result; . = inactive; ? = inconclusive; / = no result shown; + = active, no number. Shown is part of a subset that was picked to be rich in hits.

SMILES	STK33 kin inh	ID4 binder	mut p53 react	NOMO-1 viab
Cn1nnc2cc(NC(=O)NCc3ccco3)ccc21	.	.	.	.
COc1ccc(-n2nnnc2SCC(=O)Nc2cc(C)c(Cl)cc2OC)cc1	.	.	.	92
CCc1nnc(NC(=O)CSc2nc(-c3ccccc3)cc(C(F)(F)F)c2C#N)s1	.	/	/	.
Cc1ccccc1-c1nnc(SCC(=O)Nc2ccc(F)c(Cl)c2)n1C	.	.	.	.
C[C@H]1CN([C@@H](C)CO)C(=O)c2cc(NC(=O)Cc3cn(C)c4ccccc34)ccc2O[C@H]1CN(C)C(=O)Nc1ccccc1	/	+	.	.
O=C1c2ccccc2-c2nn(C(=O)Cc3ccccc3)c3cccc1c23	/	.	.	/
CC(=O)NNC(=O)N1Cc2ccccc2Oc2ccc(Cl)cc21	/	+	.	/
C[C@@H]1CN([C@@H](C)CO)C(=O)c2cc(NC(=O)C3CCCCC3)ccc2O[C@H]1CN(C)C(=O)Nc1ccccc1	.	/	/	.
CN(CC(=O)C1=C(c2ccc(Br)cc2)C(=O)c2ccccc2C1=O)c1ccccc1	/	/	/	126
COc1cc(OC)c(C(O)C(C)O)cc1OC (stereo unspecified)	.	.	.	90
COc1cccc([C@H]2C(C#N)=C(N)C(C#N)(C#N)C3=CCC(C)C[C@@H]32)c1 (stereo partly specified)	/	/	/	127
O=C(NC1CC1)[C@@H]1c2ccccc2C(=O)N(CC23CC4CC(CC(C4)C2)C3)[C@H]1c1ccc(CO)cc1	.	/	/	/
C[C@H]1CN([C@@H](C)CO)C(=O)Cc2cc(NC(=O)Nc3ccccc3)ccc2O[C@H]1CN(C)Cc1ccc(C(=O)O)cc1	.	.	.	.
CN1CCC2(CC1)C(C#N)=C(N)Oc1n[nH]c(C(=O)OC(C)(C)C)c12	/	/	/	.
COc1ccc(S(=O)(=O)Nc2ccc3c(c2)CC(=O)N([C@H](C)CO)C[C@H](C)[C@H](CN(C)Cc2ccc(Cl)c(Cl)c2)O3)cc1	.	/	/	98
Cc1cc(Cl)ccc1OCC(O)CN1CCC(CN2C(=O)c3cccc4cccc(c34)C2=O)CC1 (stereo unspecified)	.	.	.	119
N#Cc1cc2c(nc1SCC(=O)Nc1cccc(F)c1)CCCC2	.	.	.	92
COC1OC(OC)C(O)(CC[C@@]2(O)[C@H](C)C[C@@H](O)C3[C@@](C)(CO)CCC[C@]32C)C1O (stereo partly specified)	.	/	.	81.7
C[C@@H]1CN([C@H](C)CO)C(=O)c2cc(-c3ccc(C#N)cc3)cnc2O[C@H]1CN(C)CC1CCCC1	/	.	/	/
C[C@@H]1CN([C@@H](C)CO)C(=O)Cc2cc(NC(=O)Nc3ccc(C(F)(F)F)cc3)ccc2O[C@@H]1CN(C)Cc1ccccc1	.	/	/	?
COc1cccc(NC(=O)CNC(=O)c2ccccc2)c1	.	.	57	.
O=C(C[C@H]1CC[C@@H](NC(=O)C2CCC2)[C@@H](CO)O1)NCCCN1CCOCC1	/	+	/	/
CN1CCCCC1CCN1c2ccccc2Sc2ccc(S(C)=O)cc21 (stereo unspecified)	.	.	/	.
COc1cccc(NC(=O)CSc2nc(C)c(C)c(C)c2C#N)c1	.	.	.	.
COc1ccc(NC(=O)N(C)C[C@H]2Oc3ccc(NC(=O)CCN4CCOCC4)cc3CC(=O)N([C@@H](C)CO)C[C@H]2C)cc1	.	/	/	.
SMILES	STK33 kin inh	ID4 binder	mut p53 react	NOMO-1 viab
C=CC(C)(O)CC(/C=C(\C)CC(/C=C(\C)CCC=C(C)C)OC(C)=O)OC(C)=O (stereo unspecified)	.	.	.	98.2
C[C@H](CO)N1C[C@H](C)[C@@H](CN(C)Cc2ccccc2)Oc2c(NC(=O)NC3CCCCC3)cccc2C1=O	/	/	/	84
C[C@@H]1CN([C@H](C)CO)C(=O)c2cc(NC(=O)CCN3CCOCC3)ccc2O[C@H]1CN(C)S(=O)(=O)c1cn(C)cn1	.	/	/	.
COc1cccc2c1C(=O)c1ccc3c(c1C2=O)C(=O)CC(C)(O)C3 (stereo unspecified)	.	.	.	93
COc1ccc(CN(C)C[C@@H]2Oc3c(NC(=O)Nc4ccc(OC)cc4)cccc3C(=O)N([C@H](C)CO)C[C@@H]2C)cc1	/	.	.	.
Cc1cc(C)nc(Nc2n[nH]c(COc3ccccc3)n2)n1	.	.	?	.
O=C(CSc1nnc(-c2ccc(Cl)cc2)o1)Nc1ccccc1C(F)(F)F	.	.	68.0	.
C[C@@H]1CN([C@@H](C)CO)C(=O)Cc2cc(NS(=O)(=O)c3ccc(F)cc3)ccc2O[C@@H]1CN(C)Cc1ccc(-c2ccccc2)cc1	.	/	/	?
COCCOC(=O)N1C(=O)[C@@]2(c3cc(C#CC4(O)CCCCCC4)ccc31)[C@H](c1ccc(OCCO)cc1)N1[C@H](c3ccccc3)[C@H](c3ccccc3)OC(=O)[C@H]1[C@@H]2C(N)=O	.	.	/	/
O=C(CSc1nc2ccccc2o1)Nc1ccc(N2CCOCC2)c(Cl)c1	.	.	96	.
Nc1nc(COc2cccc3cccnc23)nc(Nc2ccccc2)n1	.	.	.	91
Cc1ccc(S(=O)(=O)Nc2ccc3c(c2)C(=O)N([C@H](C)CO)C[C@@H](C)[C@@H](CN(C)S(=O)(=O)c2ccccc2)O3)cc1	/	/	/	.
C[C@H]1CN([C@@H](C)CO)C(=O)c2cc(NS(C)(=O)=O)ccc2O[C@@H]1CN(C)S(=O)(=O)c1cn(C)cn1	/	/	/	.
Cc1noc(C)c1NC(=O)Nc1ccc2c(c1)C(=O)N([C@@H](C)CO)C[C@H](C)[C@@H](CN(C)S(=O)(=O)c1cccs1)O2	/	/	/	.
O=c1c(-c2ccc(O)cc2)coc2cc(O)cc(O)c12	.	.	53	.
Cc1cccc(NC(=O)c2cc(NC(=O)CCC(=O)O)ccc2N2CCOCC2)c1	.	+	.	.
C[C@@H]1CN([C@H](C)CO)C(=O)c2cc(NC(=O)Nc3ccc(F)cc3)ccc2O[C@H]1CN(C)Cc1ccc(-c2ccccc2)cc1	/	/	/	126
C[C@@H]1CN([C@@H](C)CO)C(=O)c2cccc(NS(=O)(=O)c3ccc(Cl)cc3)c2O[C@@H]1CN(C)Cc1ccc(-c2ccccc2)cc1	/	/	/	115
COc1cc(Cl)c(C(Nc2ccccn2)c2cc(Cl)c3cccnc3c2O)cc1OC (stereo unspecified)	.	.	.	110
C[C@H]1CN([C@@H](C)CO)C(=O)c2cc(NC(=O)CCCN(C)C)ccc2O[C@H]1CN(C)S(=O)(=O)c1ccc(Cl)cc1	/	/	/	.
C[C@H](CO)N1C[C@H](C)[C@H](CN(C)Cc2ccc(C(F)(F)F)cc2)Oc2ccc(NC(=O)Nc3ccc4c(c3)OCO4)cc2CC1=O	/	/	/	104
Cc1noc(C)c1NC(=O)N(C)C[C@H]1OCCCC[C@@H](C)Oc2ccc(NS(=O)(=O)c3cccs3)cc2C(=O)N([C@H](C)CO)C[C@H]1C	/	+	.	/
CC(C)=CCOc1cc2oc(=O)ccc2cc1O	.	/	/	109
O=C(CCN1C(=O)C2C3C=CC(C3)C2C1=O)Oc1cccc2cccnc12 (stereo unspecified)	.	.	.	113
C[C@@H]1CN([C@@H](C)CO)C(=O)Cc2cc(NC(=O)Nc3ccc(C(F)(F)F)cc3)ccc2O[C@@H]1CN(C)Cc1ccc(Cl)c(Cl)c1	.	/	/	115

Assay outcomes deposited in PubChem by Broad Institute.
